BAZ2B inh: BAZ2B (human) inhibition; 4.4% of 360,000 active; Potency, µM (series often up to 114 µM), hits mostly inhibitors; Q9UIF8; AlphaScreen BAZ2B-H3K14Ac peptide displacement; AID 504333; also: nearly all actives have a fitted effect of over 60% in size
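Multi-concentration screen (max 110 uM) measuring displacement of acetylated histone H3 peptide from BAZ2B by AlphaScreen, using 50 nM protein, 50 nM peptide and 10 ug/mL streptavidin donor plus Ni-chelate acceptor beads.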
Sfp PPTase inh: Sfp phosphopantetheinyl transferase inhibition; Q9F4F7; Biochemical Sfp PPTase activity, qHTS; Potency, µM, hits mostly inhibitors; 3.5% of 310,000 active;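 also: the enzyme is Sfp with the accession as filed and its product quenches rhodamine fluorescence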
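Fluorescence-quenching assay with 15 nM Sfp, 5 uM rhodamine-CoA and 12.5 uM BHQ-2-labelled ybbR peptide in pH 7.6 Hepes/MgCl2 buffer. Enzyme was pre-incubated with compound for 15 min at room temperature. Rate was taken from the 30-min fluorescence change (525/598 nm).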
G9a inh: G9a (human) methyltransferase inhibition; AID 504332; Q96KQ7; Potency, µM (titrated, usually from 102 µM), actives largely listed as inhibitors; G9a H3K9 monomethylation, AlphaScreen, 2 h; 8.8% of 350,000 active; also: nearly all actives have a fitted effect of over 75% in size
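AlphaScreen read-out: biotin-H3K9 peptide (500 nM) methylation by 20 nM enzyme with 20 uM SAM, 2 h at room temperature after 15 min compound preincubation; anti-monomethyl H3K9 antibody plus donor/acceptor beads, 10 min dark.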
HP1b chromo inh: HP1-beta chromodomain-methylated histone interaction inhibition. P83916. AlphaScreen HP1-beta / biotin-H3K9me3 peptide binding. Potency, µM (series often up to 114 µM), actives largely listed as inhibitors. 0.56% of 390,000 active; also: nearly all actives have a fitted effect of over 70% in size
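HP1-beta protein (50 nM final) preincubated 30 min at room temperature with biotinylated H3(1-18)K9me3 peptide (50 nM) in PBS pH 7.4, 0.01% Tween-20, then compound added for 30 min. AlphaScreen streptavidin donor/nickel chelate acceptor beads (10 ug/mL final), 30 min dark, luminescence read.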
PLK1 PBD inh: blocks phosphopeptide binding to human PLK1 polo-box domain. P53350. Plk1 PBD binding of FITC phosphopeptide, fluorescence polarization. 2.8% of 360,000 active. AID 720504. Potency, µM, actives largely listed as inhibitors; also: series mostly up to about 57 µM; nearly all actives have a fitted effect of over 65% in size
Target sequence (P53350 whole entry, looked up, the tested form may be a part): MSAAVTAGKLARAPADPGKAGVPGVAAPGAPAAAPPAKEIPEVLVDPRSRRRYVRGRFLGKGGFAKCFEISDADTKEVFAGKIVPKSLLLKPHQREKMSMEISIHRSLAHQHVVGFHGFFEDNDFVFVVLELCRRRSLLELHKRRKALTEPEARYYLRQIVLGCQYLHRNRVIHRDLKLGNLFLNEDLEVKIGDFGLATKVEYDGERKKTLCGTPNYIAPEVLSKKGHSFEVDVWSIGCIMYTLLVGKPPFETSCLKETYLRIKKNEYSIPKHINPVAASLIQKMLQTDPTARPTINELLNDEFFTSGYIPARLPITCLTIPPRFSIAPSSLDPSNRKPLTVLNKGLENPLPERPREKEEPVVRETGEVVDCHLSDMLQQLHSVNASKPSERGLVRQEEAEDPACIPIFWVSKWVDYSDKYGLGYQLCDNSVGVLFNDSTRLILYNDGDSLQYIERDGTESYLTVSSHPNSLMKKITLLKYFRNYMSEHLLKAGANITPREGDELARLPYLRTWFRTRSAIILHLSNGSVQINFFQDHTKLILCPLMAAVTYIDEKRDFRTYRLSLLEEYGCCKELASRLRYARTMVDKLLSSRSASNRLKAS
JMJD2A Tudor: inhibitors of human JMJD2A Tudor domain; AlphaScreen JMJD2A-Tudor / H3K4me3 peptide binding; Potency, µM (highest dose often 114 µM), actives largely listed as inhibitors; 4.4% of 390,000 active; also: nearly all actives have a fitted effect of over 50% in size
Hits are given with their value; [ ] = another dose, or the depositor's remark. The list is not random: actives were taken first. Their share in the collection is about 12%. Calls follow the shape of the dose curve; as a rule, active = well fitted curve in the direction sought with a large enough effect; inconclusive = small, poorly fitted or top-dose-only effect, or another doubt; inactive = no such curve, though single readings can be large; an effect the other way counts as inactive or inconclusive.

For CC(C)[C@@H]1Cc2[nH]c(=O)[nH]c(=O)c2[C@H](c2ccc(F)cc2)O1 the results were PLK1 PBD inh inactive.
Screening COc1ccc(OC)c(NC(=O)C2CCCCC2C(=O)O)c1 (stereo unspecified) returned BAZ2B inh inactive, Sfp PPTase inh inactive, G9a inh inactive, HP1b chromo inh inactive, PLK1 PBD inh inactive and JMJD2A Tudor inactive.
`Cc1ccc(F)cc1NC(=O)C1C2CCC(O2)C1C(=O)O` (stereo unspecified) gave BAZ2B inh inactive, Sfp PPTase inh inactive, G9a inh 79µM, HP1b chromo inh inactive, PLK1 PBD inh inactive and JMJD2A Tudor inactive.
CN(c1ccc(C(=O)N/N=C/c2cccc([N+](=O)[O-])c2)cc1)S(=O)(=O)c1ccccc1 was read as BAZ2B inh inactive, Sfp PPTase inh inactive, G9a inh inactive, HP1b chromo inh inactive, PLK1 PBD inh inactive and JMJD2A Tudor inactive.
Cn1c(SCc2ccc(C(F)(F)F)cc2)nc2c([nH]c3ccccc32)c1=O was read as BAZ2B inh inactive, G9a inh inactive, HP1b chromo inh inactive and JMJD2A Tudor inconclusive.
O=[N+]([O-])C1=CC=C2C(=NC3(CCCCC3)N2O)C1=NCCc1ccccc1 was read as BAZ2B inh inactive, Sfp PPTase inh inactive, G9a inh 7.1µM, HP1b chromo inh inactive, PLK1 PBD inh inconclusive and JMJD2A Tudor inactive[11.4 µM].
For CC1CCCN(S(=O)(=O)c2ccc(S(=O)(=O)NC(C)c3cccs3)cc2)C1 (stereo unspecified) the results were BAZ2B inh inactive, Sfp PPTase inh inactive, G9a inh 40µM, HP1b chromo inh inactive, PLK1 PBD inh inconclusive and JMJD2A Tudor inactive.
Cc1ccc2nc(SCC(=O)c3c(N)n(C)c(=O)n(C)c3=O)[nH]c2c1 was read as BAZ2B inh inconclusive, Sfp PPTase inh inactive, G9a inh 0.891µM, HP1b chromo inh inactive, PLK1 PBD inh inactive and JMJD2A Tudor inactive.
`CO[C@H]1COC(=O)[C@@H](C)COC(=O)[C@@H](COCc2ccccc2)NC(=O)C/C=C\[C@H]1C` gave Sfp PPTase inh inactive.
Screening O=C(COc1ccccc1)NNC(=O)COc1ccc([N+](=O)[O-])cc1 returned BAZ2B inh inactive, Sfp PPTase inh inactive, G9a inh inconclusive, HP1b chromo inh inactive, PLK1 PBD inh inactive and JMJD2A Tudor inactive.
Screening CNC(=O)c1c(C)[nH]c(=S)c(C#N)c1-c1ccco1 returned BAZ2B inh inconclusive, Sfp PPTase inh 8.9µM, HP1b chromo inh inconclusive, PLK1 PBD inh inconclusive and JMJD2A Tudor 18µM.
`CCn1c(SCC(=O)N/N=C/C(C)=C/c2ccco2)nnc1-c1ccccc1` gave BAZ2B inh inconclusive, Sfp PPTase inh inactive, G9a inh inactive, HP1b chromo inh inactive, PLK1 PBD inh inactive and JMJD2A Tudor inconclusive.
O=C(CN1C(=O)c2ccccc2C1=O)Nc1nnc(C2CCCO2)s1 (stereo unspecified) was read as BAZ2B inh inactive, Sfp PPTase inh inactive, G9a inh 45µM, HP1b chromo inh inactive, PLK1 PBD inh inactive and JMJD2A Tudor inactive.
For CC(OC(=O)c1ccc2c(=O)n3c(nc2c1)CCC3)C(=O)Nc1ccc(C(N)=O)cc1 (stereo unspecified) the results were BAZ2B inh inactive, G9a inh inactive, HP1b chromo inh inactive, PLK1 PBD inh inactive and JMJD2A Tudor inactive.
For Cn1c(=O)c(C(N)=S)cn(-c2ccccc2)c1=O the results were BAZ2B inh inactive, Sfp PPTase inh inactive, G9a inh inconclusive, HP1b chromo inh inactive, PLK1 PBD inh inactive and JMJD2A Tudor inactive.
For COc1ccc(-c2nc(N3CCCCCC3)sc2C(=O)c2ccccc2)cc1 the results were BAZ2B inh inactive, Sfp PPTase inh inactive, G9a inh inactive, HP1b chromo inh inactive, PLK1 PBD inh inactive and JMJD2A Tudor inactive.
`C[C@H](CO)N1C[C@H](C)[C@@H](CN(C)Cc2ccccn2)Oc2ncc(-c3ccccc3)cc2C1=O` gave PLK1 PBD inh inactive.
Screening COc1ccccc1NS(=O)(=O)c1cc(NC(=O)C(C)C)ccc1N1CCCCC1 returned Sfp PPTase inh 39.8µM, G9a inh 8.91µM, HP1b chromo inh inconclusive, PLK1 PBD inh 11.9µM and JMJD2A Tudor inconclusive.
Screening Cc1ccc(C2CC(=O)Oc3cc(C)c(Cl)c(C)c32)cc1 (stereo unspecified) returned Sfp PPTase inh inactive and G9a inh inactive.
`N#CC1(C#N)CC(C=O)=C(N)C1(C#N)CC(=O)c1ccc(F)cc1` (stereo unspecified) gave BAZ2B inh inactive, Sfp PPTase inh inactive, G9a inh 32µM, HP1b chromo inh inactive, PLK1 PBD inh inconclusive and JMJD2A Tudor inactive.
`CCOC(=S)SCC(=O)Nc1ncc(C)s1` gave BAZ2B inh inactive, Sfp PPTase inh 16µM, HP1b chromo inh inactive, PLK1 PBD inh inactive and JMJD2A Tudor inactive.
Screening C=CC#CC1(O)CC(C)[N+](C)(C)CC1C (stereo unspecified) returned BAZ2B inh inactive, Sfp PPTase inh 40µM, G9a inh 28µM, HP1b chromo inh inconclusive, PLK1 PBD inh 21µM and JMJD2A Tudor 22µM.
For O=C1NC(=S)S/C1=C1\Sc2ccccc2N1CCCS(=O)(=O)O the results were BAZ2B inh inconclusive, Sfp PPTase inh 25µM, G9a inh 10µM, HP1b chromo inh inconclusive, PLK1 PBD inh inconclusive and JMJD2A Tudor inactive[11.4 µM].
CCC1(c2ccccc2)NC(=O)N(CC(=O)N(C)Cc2c(F)cccc2Cl)C1=O (stereo unspecified) was read as BAZ2B inh inactive, Sfp PPTase inh inactive, G9a inh 45µM, HP1b chromo inh inactive, PLK1 PBD inh inactive and JMJD2A Tudor inactive.
Screening CN(C)C1(CNC(=O)COc2ccc([N+](=O)[O-])cc2)CCCCC1 returned BAZ2B inh inactive, G9a inh inactive, HP1b chromo inh inactive and JMJD2A Tudor inactive.
Cc1cc2nn(-c3ccc(F)cc3)nc2cc1NC(=O)c1ccc(C(C)(C)C)cc1 was read as BAZ2B inh inactive, G9a inh inactive, HP1b chromo inh inactive and JMJD2A Tudor inactive.
`CC(C)(C)c1ccc(C(=O)NNc2ccc(F)cc2F)cc1` gave BAZ2B inh inactive, Sfp PPTase inh inactive, G9a inh 22µM, HP1b chromo inh inactive, PLK1 PBD inh inconclusive and JMJD2A Tudor 89µM.
Screening O=C(Nc1ccc(N2CCC(N3CCCCC3)CC2)c(C(=O)O)c1)c1ccc(Br)cc1 returned BAZ2B inh 79.4µM, G9a inh inactive, HP1b chromo inh inactive and JMJD2A Tudor inconclusive.
Screening COc1ccc(N2CCN(Cc3nc4ccsc4c(=O)[nH]3)CC2)cc1 returned BAZ2B inh inconclusive, Sfp PPTase inh inactive, G9a inh inconclusive, HP1b chromo inh inactive, PLK1 PBD inh inactive and JMJD2A Tudor 56.2µM.
`CCC(CO)Oc1cc(NC(=O)c2ccc(F)cc2)c2ncn(C(C)C)c2c1` (stereo unspecified) gave BAZ2B inh inactive, G9a inh inactive[0.501 µM], HP1b chromo inh inactive, PLK1 PBD inh inconclusive and JMJD2A Tudor 50.1µM.

Assay outcomes as filed in PubChem BioAssay.
